D3 ag = agonists of human D3 dopamine receptor; P35462; D3R DiscoveRx beta-arrestin cells, luminescence, 90 min; max activation, %; hit rate 0.58% among 410,000; AID 652048; in the data active = max activation above about 30%; note: 0% is about no effect
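Cells at 1500/well, incubated overnight, then treated with pinned compounds (dopamine as control) for 90 min at 37 degrees C. DiscoveRx reagent added for 30 - 60 minutes at room temperature; luminescence read.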
Akt phos inh = inhibitors of Akt phosphorylation. Neuro2A IGF-stimulated pAkt S473 HTRF, 20 min; stronger effect = lower value. activity change, % for hits at 50 µM. hit rate 0.32% among 360,000. AID 651550; in the data active = activity change below about -80%; inconclusive = mostly about -51% to -80%; note: % is set by controls: 0 for no effect and ±100 for the full control effect
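Neuro2A cells (4,500/well, DMEM with 0.5% FBS) were treated with compound at a single 50 µM final concentration, stimulated with 6 nM IGF for 20 min at 37 °C, and lysed. Phospho-Akt Ser473 was read by HTRF as 665/615 ratio ×10^4.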
RGS4 inh = blocks human RGS4-accelerated GTP hydrolysis | P49798 | Transcreener GDP fluorescence polarization, RGS4-accelerated GTP hydrolysis | Potency, µM (series often up to 114 µM), without a hit: at the highest dose activity change, negative = inhibition, most hits filed as inhibitors | hit rate 0.039% among 390,000; active = well fitted inhibition curve with a large enough effect; inconclusive = small, poorly fitted or top-dose-only effect; inactive = no such curve, though single readings can be large or run the other way; note: potency is the fitted concentration of half-maximal effect; % is set by controls: 0 for no effect and ±100 for the full control effect; nearly all actives have a fitted effect of over 75% in size
Target sequence (P49798 whole entry, looked up): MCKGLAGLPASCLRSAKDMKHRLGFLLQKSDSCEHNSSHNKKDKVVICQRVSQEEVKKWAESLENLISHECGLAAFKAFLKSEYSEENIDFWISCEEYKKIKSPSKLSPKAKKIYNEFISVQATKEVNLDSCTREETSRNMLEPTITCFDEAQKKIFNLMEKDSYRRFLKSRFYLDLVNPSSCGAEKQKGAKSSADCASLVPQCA
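MLSMR compounds (23 nl, pin-transferred) preincubated 10 min at room temperature with a 500nM (2x) first reagent, then RGS4 at 900nM (2x) plus Transcreener GDP mix added; fluorescence polarization (620/688 nm) read before and after 90 min at 30 °C.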
PI4K2A block = inhibitors of human PI4K2A | purified PI4K2A, ADP-Glo luminescence, 1 h; stronger effect = lower value | Q9BTU6 | activity change, negative = inhibition, % at 76.9 µM | AID 1346378 | hit rate 0.13% among 420,000; in the data active = activity change below about -50%; inconclusive = mostly about -30% to -49%;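 note: -100% = wells without enzyme as full effect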
Target sequence (Q9BTU6 whole entry, looked up): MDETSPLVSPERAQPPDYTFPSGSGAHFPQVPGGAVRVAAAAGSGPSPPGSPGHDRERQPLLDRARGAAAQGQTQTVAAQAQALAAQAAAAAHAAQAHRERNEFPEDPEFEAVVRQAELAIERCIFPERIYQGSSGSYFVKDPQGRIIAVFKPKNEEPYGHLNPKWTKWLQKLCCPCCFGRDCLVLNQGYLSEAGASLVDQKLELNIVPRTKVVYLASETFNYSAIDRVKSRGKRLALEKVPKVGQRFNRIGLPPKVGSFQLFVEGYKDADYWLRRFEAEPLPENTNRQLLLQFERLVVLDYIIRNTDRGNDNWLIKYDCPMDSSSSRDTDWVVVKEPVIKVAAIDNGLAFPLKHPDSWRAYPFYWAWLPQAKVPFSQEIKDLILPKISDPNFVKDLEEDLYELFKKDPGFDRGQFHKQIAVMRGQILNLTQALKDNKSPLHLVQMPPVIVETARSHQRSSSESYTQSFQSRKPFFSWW
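ADP-Glo luminescence measured ADP generated by PI4K2A enzyme (4 ug/mL before mixing) with 1.2 mM PI substrate (pre-mix) and 300 microM ATP (pre-mix). Tris pH7.5 buffer with MgCl2, Triton X-100; 1 h reaction at ambient temperature.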
LDHA block = blocks human lactate dehydrogenase A | P00338 | purified LDHA, NADH/diaphorase-resazurin fluorescence; stronger effect = lower value | activity change, % (values are at about 110 or 230 µM) | hit rate 0.15% among 480,000 | AID 1347041; in the data active = activity change below about -30%; inconclusive = mostly about -25% to -30%;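 note: plate controls were DMSO wells for no effect and wells without enzyme for full effect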
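Enzyme activity of human lactate dehydrogenase 5 (2 nM; 0.06 mM NADH, 0.2 mM pyruvate, 5 min, RT) is measured via a resazurin/diaphorase fluorescence readout of residual NADH.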
DRD3 antagonist = blocks the human D3 dopamine receptor | hit rate 2.5% among 360,000 | max response, negative = inhibition, % | D3R cells, DiscoveRx beta-arrestin luminescence, antagonist mode; stronger effect = lower value | P35462; in the data active = max response below about -50%; inconclusive = no clear call, values can overlap the other calls; note: % is set by controls: 0 for no effect and ±100 for the full control effect
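Cells plated overnight at 1500 cells/well, then exposed to library compounds with dopamine controls for 90 minutes at 37 degrees C. DiscoveRx reagent added for 30–60 minutes at room temperature; luminescence read, quantitative HTS format.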
* marks the source's active call; other numbers are inactive results; i = inactive; ? = inconclusive; . = not tested or not shown; [ ] = another dose, or the depositor's remark. This is a sample that favours compounds with a hit; in the whole collection about 2.8% have one here.

SMILES | D3 ag | Akt phos inh | RGS4 inh | PI4K2A block | LDHA block | DRD3 antagonist
O=C(CCc1ccc(O)c(O)c1)NNC(=S)NCCc1ccccc1 | 59* | i | 6% | 3 | -4 | -13
COc1ccc(-c2cnc(N)n2CC2CCCO2)cc1 (centres undefined) | -13 | i | -8% | 3 | 3 | ?
COc1cccc(-c2cc(=O)[nH]c(Nc3nc(C)c4cccc(C)c4n3)n2)c1 | . | . | . | . | -9 | .
CC1=CC(C)(C)n2c(O)c(C3=NC(=S)NC3=O)c3cc(OC(=O)c4cccc5ccccc45)cc1c32 | -16 | i | -10% | 10 | -5 | -58*
Cc1ccc(CN2CCN(Cc3cccc4c3OCO4)CC2CCO)cc1 (centres undefined) | -28 | i | 21% | 4 | -4 | -94*
Cn1c(CSc2nc3ccccc3s2)nnc1SCC(=O)NCCCN1CCOCC1 | 2 | -136%* | -20%[11.4 µM] | 6 | -5 | 13
CCCCCCCCCCCCCCCCC(C(=O)O)C(O)(CC(=O)O)C(=O)O (centres undefined) | 40* | . | . | -7 | . | .
CC(C(=O)Nc1sc2c(c1C(=O)NCc1ccco1)CCCC2)N1C(=O)c2ccccc2C1=O (centres undefined) | -2 | i | 3% | 1 | -1 | -65*
CCn1c(CSc2nccn2C)nc2cc(C(=O)O)ccc21 | -2 | i | ? | -2 | 7 | -18
CC(C)=CCNc1ncnc2c1c(C#N)cn2C1OC(CO)C(O)C1O (centres undefined) | 3 | i | 16% | 0 | -52* | 11
Cn1c(=O)c2c(nc(N)n2CC(O)COc2ccccc2)n(C)c1=O (centres undefined) | . | . | . | . | 0 | .
COc1ccccc1N1CCN(CC(=O)Nc2ccc(C)cc2Cl)CC1 | . | . | . | . | 11 | .
CCCn1nc(C)cc1CN(C)c1ccc(NS(=O)(=O)c2cccc(Cl)c2C)cc1C(=O)O | . | . | . | . | 17 | .
COC(=O)c1cccc(OCCCN2CCC(C(O)(c3ccccc3)c3ccccc3)CC2)c1 | -14 | i | . | 7 | 0 | -93*
O=C(Oc1c(Cl)cc(Cl)c2cccnc12)c1ccco1 | -4 | i | 13% | -17 | 11 | -124*
CC1=C([N+](=O)[O-])C(c2cccc(Br)c2)C2=C(N1)c1ccccc1C2=O (centres undefined) | 2 | i | -47% | 1 | 2 | -94*
O=C(OCC(=O)N1CCCCC1)c1cc(NS(=O)(=O)c2ccc(Cl)c([N+](=O)[O-])c2)ccc1O | -8 | i | -37% | 1 | -2 | -50*
Cc1ccc(C(=O)NCC(=O)Nc2ccncc2)cc1 | 3 | i | -17% | 1 | -1 | 0
CCCCn1nnnc1C(c1ccnc2ccccc12)N1CCN(C/C=C/c2ccccc2)CC1 (centres undefined) | -18 | i | . | -2 | -5 | -24
O=C(CCC1COc2ccccc2O1)Nc1ccccn1 (centres undefined) | -1 | i | -2% | -2 | 1 | -4
O=C(Nc1ccc(O)cc1)N1CCOCC1 | 3 | i | -26% | -7 | 14 | -4
O=C(OCc1cn([C@@H]2CN(C(=O)C3CCCCC3)[C@@H](c3ccc(Cl)cc3)C[C@H]2O)nn1)c1ccccc1 | 4 | i | . | -1 | -35* | -6
Cc1cc(Sc2nc(N)ncc2[N+](=O)[O-])ncn1 | -7 | i | -10% | -14 | -3 | -60*
CC(=O)c1cccc(S(=O)(=O)Oc2ccc3c(C(F)(F)F)cc(=O)oc3c2)c1 | . | . | . | . | -10 | .
c1ccc(CCCNCC2COc3ccccc3O2)cc1 (centres undefined) | 17 | i | -3% | -1 | -3 | ?
SMILES | D3 ag | Akt phos inh | RGS4 inh | PI4K2A block | LDHA block | DRD3 antagonist
COc1ccccc1NC(=O)CN1CCCCCC1 | 6 | i | -4% | 0 | -18 | -5
CC(C)C[C@H](NC(=O)c1nc[nH]c1C(=O)N[C@@H](CC(C)C)C(=O)OC(C)(C)C)C(=O)OC(C)(C)C | -16 | i | 1% | -3 | 5 | -55*
CC(C)CNC(=S)NNC(=O)c1csc2c1CCCC2 | -17 | i | 0% | -3 | -9 | -57*
Cc1ccccc1C(NC(C)c1ccccc1)c1ccccc1 (centres undefined) | . | . | . | . | -1 | .
Clc1ccc(-c2cccs2)nn1 | 19 | i | 16% | 4 | -9 | 17
O=C(NCC1CCN(Cc2cccc(Cl)c2)CC1)Nc1ccc(Cl)cc1 | -5 | i | -5% | -4 | 0 | -61*
O=C(Cn1ncc2c([nH]c3ccccc32)c1=O)NCCCN1CCN(c2ccccc2)CC1 | 6 | i | -8%[56.9 µM] | -3 | -2 | -63*
Cc1ccc(C(=O)COC(=O)CNC(=O)C(c2ccccc2)c2ccccc2)cc1[N+](=O)[O-] | 0 | i | 3% | 8 | -2 | -64*
CCc1ccc2[nH]c(C(=O)O)cc2c1 | . | . | . | . | 7 | .
CCOc1ccc(NC(=O)CN(C)C(=O)c2ccc(N3CCCCC3)c([N+](=O)[O-])c2)cc1OCC | 0 | i | -7% | 2 | -3 | 8
CCOC(=O)C1CCN(C(=O)N2CCOCC2)CC1 | -2 | i | -10% | -90* | -10 | 10
Cc1ccc(N=Nc2ccc(O)c3ncccc23)cc1C | -9 | i | -13% | 6 | 6 | -69*
O=C(NCc1cccnc1)/C(=C/c1ccc([N+](=O)[O-])cc1)NC(=O)c1ccccc1 | 31* | i | -5% | -9 | -9 | -3
COc1ccc(CC2(CO)CCN(Cc3cc4ccccc4o3)CC2)cc1 | 25 | i | 8% | 6 | -1 | -56*
COc1cc(C(C)=O)ccc1OCC(O)CN1CCN(c2ccc(C)cc2C)CC1 (centres undefined) | -13 | i | -32% | 1 | -1 | -67*
CN(C)CCNc1ncnc2ccccc12 | -10 | i | -6% | -4 | 4 | -9
COc1cccc(CN2CCCC(C(=O)c3ccc4c(c3)OCO4)C2)c1OC (centres undefined) | -10 | i | -1% | 3 | -4 | -15
O=C(O)c1cccc(NC(=S)NC(=O)c2ccc(-c3ccccc3)cc2)c1 | 7 | i | -12% | 3 | 0 | 13
CS(=O)(=O)c1nc(-c2ccccc2)cc(-c2ccccc2)c1C#N | 3 | i | -48% | 8 | 1 | -66*
CCOc1ccc(S(=O)(=O)N2CCN(Cc3ncc(-c4ccc(F)cc4)o3)CC2)cc1 | . | . | . | . | 1 | .
CN(C)c1ccc(C(=O)NNC(=O)c2ccc(Cl)cc2)cc1 | 16 | i | -15% | -6 | -48* | 5
O=C(O)c1ccc(COc2cccc(Cl)c2)cc1 | . | . | . | . | 2 | .
COc1cn(-c2ccccc2)nc1C(=O)OCC(=O)NC1CC1 | . | . | . | . | -7 | .
OCC1(Cc2cccc(C(F)(F)F)c2)CCN(Cc2cc3ccccc3o2)CC1 | 28 | i | -19% | 2 | 3 | -28
CCc1ccc(S(=O)(=O)Nc2ccc3c(c2)n(C)c(=O)c(=O)n3C)cc1 | 6 | . | -2% | 6 | 2 | .
C#CCNC(=O)N1CCN(c2ccc(F)cc2)CC1 | . | . | . | . | 2 | .
O=C(Nc1ccc(Cl)c2ncccc12)c1cnc2c(c1)c(=O)[nH]c(=O)n2C1CC1 | . | . | . | . | 74 | .
